We go through 46 compounds from paper PMC4336329 (PLoS ONE, 2015).

The campaign covered roughly 310,000 compounds. About 14,000 (4.5%) showed an effect of 50% or more. Effects have a minus sign here. This excerpt belongs to a sample that is enriched for strong results.
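Further: peak tail current of the secondary pulse compared with the same well before compound.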

The target of this assay is human ether-à-go-go-related gene (hERG) potassium channel (human, UniProt Q12809). The experiment in a line: primary screen, population patch clamp on CHO cells stably expressing hERG; higher = less effect of the substance.
Chain of human ether-à-go-go-related gene (hERG) potassium channel (Q12809 whole entry, looked up): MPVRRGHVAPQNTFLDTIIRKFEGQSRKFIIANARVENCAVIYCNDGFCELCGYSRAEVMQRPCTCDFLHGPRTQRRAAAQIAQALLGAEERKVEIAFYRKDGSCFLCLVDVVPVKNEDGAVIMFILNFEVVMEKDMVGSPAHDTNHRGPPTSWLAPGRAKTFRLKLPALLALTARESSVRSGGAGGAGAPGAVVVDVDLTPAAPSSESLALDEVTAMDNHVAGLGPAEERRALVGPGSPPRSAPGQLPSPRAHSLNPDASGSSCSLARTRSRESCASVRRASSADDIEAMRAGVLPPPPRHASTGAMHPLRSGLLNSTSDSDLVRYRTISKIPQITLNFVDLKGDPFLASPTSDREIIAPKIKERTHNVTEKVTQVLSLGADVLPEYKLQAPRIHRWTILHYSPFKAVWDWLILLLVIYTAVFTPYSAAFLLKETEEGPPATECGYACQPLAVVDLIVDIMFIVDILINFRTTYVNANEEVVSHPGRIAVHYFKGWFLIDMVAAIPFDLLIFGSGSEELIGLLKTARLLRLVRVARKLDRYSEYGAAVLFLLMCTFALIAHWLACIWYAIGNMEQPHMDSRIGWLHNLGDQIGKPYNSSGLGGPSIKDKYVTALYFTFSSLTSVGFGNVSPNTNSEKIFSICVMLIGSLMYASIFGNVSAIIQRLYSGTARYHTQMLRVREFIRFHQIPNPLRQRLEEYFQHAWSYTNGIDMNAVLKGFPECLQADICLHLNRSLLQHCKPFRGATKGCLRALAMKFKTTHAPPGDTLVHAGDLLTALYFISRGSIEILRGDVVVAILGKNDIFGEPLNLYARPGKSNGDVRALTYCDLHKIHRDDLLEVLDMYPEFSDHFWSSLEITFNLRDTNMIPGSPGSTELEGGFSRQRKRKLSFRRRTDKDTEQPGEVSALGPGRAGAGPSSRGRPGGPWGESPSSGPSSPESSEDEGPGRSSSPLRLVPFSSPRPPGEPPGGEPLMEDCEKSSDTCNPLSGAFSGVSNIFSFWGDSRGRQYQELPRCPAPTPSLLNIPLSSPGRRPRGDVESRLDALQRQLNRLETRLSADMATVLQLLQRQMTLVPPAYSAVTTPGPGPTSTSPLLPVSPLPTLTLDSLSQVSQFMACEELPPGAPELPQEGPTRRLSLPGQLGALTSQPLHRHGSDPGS
Take `COc1ccc2nc(C)cc(Nc3ccc(C)cc3)c2c1.Cl`: the “hERG current change (%, negative = inhibition) at 10uM” value is given as -52.8%.
On to `CC1CCC(NC(=O)C2CCN(c3c4c(nc5ncnn35)CCC4)CC2)CC1` (stereo not shown), for which the “hERG current change (%, negative = inhibition) at 10uM” value is reported as -19.3%.
Then `CCC(=O)/C=C1\Sc2ccccc2N1CC`, with -3.72%.
In the case of `CC(C)Nc1ccc(Nc2ccnc3cc4ccccc4cc23)cc1`, the “hERG current change (%, negative = inhibition) at 10uM” value is reported as -72.7%.
In the case of `O=C(CN1c2cccc3cccc(c23)S1(=O)=O)Nc1ccccc1` it was 24.3%; in that of `CCOc1ccc2[nH]c3c(NCCN(C)C)ncnc3c2c1`, -19%.
For `COc1cc2ccccc2cc1C(=O)N(CCN(C)C)c1nc2c(F)cccc2s1.Cl`, the “hERG current change (%, negative = inhibition) at 10uM” value is -38.4%.
Regarding `COC(=O)c1ccc(Cn2nc(C)c(Cl)c2C)o1`, the “hERG current change (%, negative = inhibition) at 10uM” value turned out to be 8.75%.
Take `CCOC(=O)N1CCN(C(=O)CN(c2cccc(C(F)(F)F)c2)S(=O)(=O)c2ccccc2)CC1`: the “hERG current change (%, negative = inhibition) at 10uM” value was -43.6%.
In the case of `Fc1ccccc1N1CCN(CCCc2ccccc2)CC1`, the “hERG current change (%, negative = inhibition) at 10uM” value is recorded as -64.7%.
Then `Clc1ccc(Cn2ncc3c(NCc4ccccc4)ncnc32)cc1`, with -1.94%; and `COCCN(CCOC)C(=O)c1cc2sc3ccccc3c2s1`, with -70.6%.
Then `O=C(Nc1ccc(Oc2cccnc2)cc1)C1CCN(Cc2cc(Cl)ccc2O)CC1`, with -45.9%; and `CCC(Oc1ccccc1)C(=O)Nc1nnc(S(=O)(=O)N2CCCCC2)s1` (stereo not shown), with 12.8%; and `O=C(CC1Nc2ccccc2NC1=O)c1ccccc1` (stereo not shown), with -2.01%.
Then `CCOC(=O)c1ccc(NC(=O)N2CCN(c3ccccc3OC)CC2)cc1`, with 11.4%.
On to `COc1cc(CO)cc(-c2cc(CO)cc(OC)c2OC)c1OC`, for which the “hERG current change (%, negative = inhibition) at 10uM” value worked out at 10.3%.
With `O=C(Cn1c(=O)oc2cc(S(=O)(=O)N3CCCC3)ccc21)N1CCc2ccccc2C1`, the “hERG current change (%, negative = inhibition) at 10uM” value is listed as -32.3%.
Then `O=C(NCCN1CCCCC1)/C(=C/c1ccco1)NC(=O)c1ccccc1`, with -40.6%.
In the case of `COc1ccc(C)cc1Nc1n[n+](-c2ccccc2)c(-c2ccc(OC)c(OC)c2OC)s1.[Cl-]` it was -71.8%.
On to `Cc1ccc(C2(COC(=O)C(C)C)CO2)c(OC(=O)C(C)C)c1` (stereo not shown), for which the “hERG current change (%, negative = inhibition) at 10uM” value came to 2.15%.
For `Cc1ccc(-n2c(C)cc(C(=O)COC(=O)C3=NNC(=O)CC3)c2C)cc1`, the “hERG current change (%, negative = inhibition) at 10uM” value was found to be -42.3%.
In the case of `COc1cc2[nH]c(=O)c(C(=O)NCCCN3CCOCC3)c(O)c2cc1OC.Cl` it was 9.48%; in that of `CCCCOc1ccc(C(=O)Nc2ccc(N3CCN(C)CC3)cc2)cc1`, -10.2%; in that of `O=C(CSc1nc2c([nH]c3ccccc32)c(=O)n1-c1ccccc1)NCC1CCCO1` (stereo not shown), 3.52%.
Then `O=C(O)c1ccc2c(c1)C(=O)N(c1cccc(S(=O)(=O)Nc3cccc(C(F)(F)F)c3)c1)C2=O`, with 21.1%.
In the case of `Nc1ccccc1-c1nnc(-c2ccc(-c3ccccc3)cc2)o1` it was 10.1%; in that of `CC(O)CNc1nc2c(c(=O)n(C)c(=O)n2C)n1Cc1cccc(C(F)(F)F)c1` (stereo not shown), -12.9%.
Regarding `Cc1[nH][nH]c(=O)c1C(c1ccc(O)c(Br)c1)c1c(C)[nH][nH]c1=O`, the “hERG current change (%, negative = inhibition) at 10uM” value was 4.34%.
On to `COc1ccc(N2CC(C(=O)OCC(=O)c3ccccc3)CC2=O)cc1` (stereo not shown), for which the “hERG current change (%, negative = inhibition) at 10uM” value was -9.34%.
In the case of `Br.C=CCn1c(C)csc1=Nc1ccc(C(=O)O)cc1` it was 13.5%.
Then `O=S(=O)(c1cccc(F)c1)N1CCN(C(=S)NCc2ccccc2)CC1`, with -0.89%; and `CC(=O)c1ccc(Oc2cc(C)nc(-n3nc(C)cc3C)n2)cc1`, with -59.9%; and `COc1ccccc1C(=O)CC(=O)C(=O)Nc1cccc([N+](=O)[O-])c1C`, with 8.79%.
In the case of `CCCCN(CCCNC(=O)c1ccc(CS(=O)(=O)c2ccc(OC)cc2)o1)Cc1ccccc1` it was -67.4%.
As to `CC(=O)Nc1ccc(NC(=O)CN2CCCC(C)C2)c(Cl)c1` (stereo not shown), the “hERG current change (%, negative = inhibition) at 10uM” value was -5.17%.
As for `COc1ccc(S(=O)(=O)N2CCN(C(=O)COc3ccc(C)c(C)c3)CC2)cc1OC`, the “hERG current change (%, negative = inhibition) at 10uM” value was -37.1%.
Take `Cc1cc(C)n(CC(=O)NNC(=O)c2cccc(C(F)(F)F)c2)n1`: the “hERG current change (%, negative = inhibition) at 10uM” value is recorded as 12.7%.
In the case of `CCCCCc1cc(=O)oc2c(C(CCN3CCCC(C)C3)c3cc(OC)c(OC)c(OC)c3)c(OC)cc(OC)c12` (stereo not shown) it was -64.4%; in that of `Cn1cnc([N+](=O)[O-])c1Sc1ccc([N+](=O)[O-])cc1`, -62.1%; in that of `CN1CCN(C(=O)c2cc3sccc3n2CC(=O)c2ccccc2)CC1`, -27.6%.
Then `COc1ccc(C(=O)Nc2ccc(C(=O)N3CCCC3)cc2)cc1[N+](=O)[O-]`, with -33.2%; and `CCOc1ccc(C(=O)C(C)OC(=O)Cn2c(C)csc2=O)cc1` (stereo not shown), with -60.1%; and `O=C(CSCc1ccc(Br)cc1)N1CCOCC1`, with 3.5%.
As for `N#C/C(C(N)=O)=C1/CCc2ccccc2N1`, the “hERG current change (%, negative = inhibition) at 10uM” value is recorded as -9.51%.
In the case of `COc1cccc(CN2CC(C(=O)N(C)Cc3ccnc4ccccc34)CCC2=O)c1` (stereo not shown), the “hERG current change (%, negative = inhibition) at 10uM” value is given as -10.2%.
